Some test systems named below: HCT-15 colon; HT29 colon; SNB-75 CNS; SNB-19 CNS; U251 CNS; PC-3 prostate; SK-MEL-5 melanoma; UACC-62 melanoma; LOX IMVI melanoma; SK-MEL-28 melanoma; SK-MEL-2 melanoma; EKVX NSCLC; SN12C renal; UO-31 renal; TK-10 renal; ACHN renal; CAKI-1 renal; A498 renal; CCRF-CEM leukemia; MOLT-4 leukemia.
Holding throughout (test): NCI-60 one-dose screen, 48 h (100 = growth as untreated, 0 = no growth, -100 = all killed)
Holding throughout (conditions): 10 µM unless noted

This is part of a sample that, as a whole, favours compounds with a hit. Of some 83,000 tested, about 20% had one in any assay.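 Negative percent growth values reflect cell death: -40 means 40% of the cells present at the start died, and -100 means all died.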 Unmarked numbers belong to inactive results. Activity calls are given as the source filed them. Rule for the calls: active = growth percent below 10; inactive = the rest.

Results on seven compounds are retold here after PubChem BioAssay (NCI).

For `C#Cc1cc(C(=O)Nc2ccc(CN3CCN(C)CC3)c(C(F)(F)F)c2)ccc1C`, the growth in the test with HCT-15 colon is 26.3%; with HT29 colon it was 5.65% (active); in the test on SNB-75 CNS, 76.3%; in the test on SNB-19 CNS, 94.9%; in the test with U251 CNS it was 56%; with PC-3 prostate, 61.5%. Besides, the growth in the test with SK-MEL-5 melanoma was 15.6%; with UACC-62 melanoma, 40.2%; in the test on LOX IMVI melanoma it was 31.1%; in the test with SK-MEL-28 melanoma, 18.8%; with SK-MEL-2 melanoma, 91.1%; with EKVX NSCLC, 91.5%. Besides, the growth in the test with SN12C renal was 84.5%; with UO-31 renal it was 60.2%; in the test with TK-10 renal, 94.7%; in the test on ACHN renal, 92.2%; in the test with CAKI-1 renal, 63.7%; in the test on A498 renal, 63.9%. Moreover, the results for the growth in the test on CCRF-CEM leukemia and with MOLT-4 leukemia were 74.8% and 58.9%, respectively.
As for `[2H]C([2H])([2H])Oc1cc(F)ccc1/C=C/C(=O)/C=C(/C=C/c1ccc(F)cc1OC([2H])([2H])[2H])OB(F)F`, the growth in the test with HCT-15 colon is 25.3%; with HT29 colon, 32.4%; with SNB-75 CNS, 81.1%; in the test with SNB-19 CNS, 56.9%; in the test with U251 CNS, 31.7%; in the test on PC-3 prostate it was 43.8%. The growth in the test with SK-MEL-5 melanoma was 30.6%; with UACC-62 melanoma, 20.9%; in the test with LOX IMVI melanoma, 2.12% (active); in the test on SK-MEL-28 melanoma, 29.5%; in the test on SK-MEL-2 melanoma, 48%; with EKVX NSCLC, 76.6%. Besides, the growth is 42.6% in the test on SN12C renal; 49.5% with UO-31 renal; 43.6% with TK-10 renal; 14.8% in the test with ACHN renal; 18.2% with CAKI-1 renal; 89% in the test with A498 renal. In addition, the values for the growth in the test with CCRF-CEM leukemia and in the test on MOLT-4 leukemia were 2.38% (active) and 1.25% (active), respectively.
Regarding `CCN1C(=O)/C(=c2\sc3n(c2=O)C2C(NN=3)N(CC)C(=O)N2CC)c2ccccc21` (stereo not given), the growth was 19.3% in the test with HCT-15 colon; 13% with HT29 colon; 5.72% (active) in the test on SNB-75 CNS; 42% with SNB-19 CNS; 32.3% in the test on U251 CNS; 26.3% with PC-3 prostate. Also, the growth in the test with SK-MEL-5 melanoma is 12.7%; in the test with UACC-62 melanoma it was 32.9%; in the test with LOX IMVI melanoma, 33%; in the test on SK-MEL-28 melanoma it was 54.2%; in the test on SK-MEL-2 melanoma, 60.1%; with EKVX NSCLC, 65%. Moreover, the growth with SN12C renal was 29.1%; in the test with UO-31 renal, 51.2%; in the test on TK-10 renal, 76.6%; in the test with ACHN renal it was 38.5%; in the test with CAKI-1 renal, 45.7%; in the test with A498 renal, -25.4% (active). The growth in the test with CCRF-CEM leukemia is 25.7%; in the test with MOLT-4 leukemia it was 26.6%.
Turning to `CON1CCC[C@]2(C)[C@H]3CC[C@@H]4[C@H]5[C@@H](O)C(C)(C)CC[C@]5(CO)CC[C@@]4(C)[C@]3(C)CC[C@H]2C1(C)C`, the growth in the test with HCT-15 colon was 106%; in the test on HT29 colon it was 91.2%; in the test with SNB-75 CNS, 98.7%; with SNB-19 CNS, 100%; in the test with U251 CNS, 90%; with PC-3 prostate, 59.6%. For the same compound, the growth with SK-MEL-5 melanoma is 102%; in the test with UACC-62 melanoma, 96%; with LOX IMVI melanoma it was 87.7%; in the test on SK-MEL-28 melanoma, 107%; in the test on SK-MEL-2 melanoma it was 103%; in the test on EKVX NSCLC, 98.1%. The growth with SN12C renal is 93.1%; with UO-31 renal it was 95.2%; with TK-10 renal, 105%; with ACHN renal, 107%; in the test with CAKI-1 renal, 97.4%; in the test on A498 renal it was 114%. Besides, the growth with CCRF-CEM leukemia was 94.5%; in the test on MOLT-4 leukemia it was 83.7%.
As to `COc1ccc2c(c1)c(C(=O)c1nc(-c3cn(C)c4ccccc34)no1)cn2C`, the growth in the test with HCT-15 colon was 82.9%; with HT29 colon, 88.8%; in the test on SNB-75 CNS, 108%; in the test with SNB-19 CNS, 92.8%; in the test with U251 CNS, 101%; with PC-3 prostate it was 83.8%. For the same compound, the growth in the test on SK-MEL-5 melanoma was 82.2%; in the test with UACC-62 melanoma, 76.6%; in the test with LOX IMVI melanoma it was 103%; with SK-MEL-28 melanoma, 93.4%; in the test with SK-MEL-2 melanoma it was 101%; with EKVX NSCLC, 103%. Besides, the growth in the test on SN12C renal is 89.5%; in the test on UO-31 renal, 77.2%; with TK-10 renal it was 91.7%; in the test with ACHN renal, 95.9%; in the test on CAKI-1 renal, 94.1%; in the test with A498 renal, 87.7%. Also, the growth was 87.9% in the test on CCRF-CEM leukemia and 94.2% with MOLT-4 leukemia.
Regarding `CN1CCN(Cc2ccc(NC(=O)c3cccc(C#Cc4c(N)ncc5ccc(F)cc45)c3)cc2C(F)(F)F)CC1`, the growth in the test with HCT-15 colon is -77.9% (active); with HT29 colon, -56.1% (active); in the test on SNB-75 CNS, -92.4% (active); in the test on SNB-19 CNS it was -85.9% (active); with U251 CNS, -67.9% (active); in the test on PC-3 prostate, -19.2% (active). The growth in the test with SK-MEL-5 melanoma was -83.1% (active); in the test on UACC-62 melanoma, -51.1% (active); in the test with LOX IMVI melanoma, -97.9% (active); in the test on SK-MEL-28 melanoma it was -90.2% (active); in the test with SK-MEL-2 melanoma it was -49.9% (active); in the test on EKVX NSCLC, -19.6% (active). For the same compound, the growth in the test on SN12C renal was 5.02% (active); with UO-31 renal, -69.5% (active); with TK-10 renal it was -70.9% (active); in the test with ACHN renal, -93.5% (active); with CAKI-1 renal it was -98.5% (active); in the test on A498 renal it was -78.9% (active). For the same compound, the values for the growth in the test with CCRF-CEM leukemia and in the test with MOLT-4 leukemia were -23.1% (active) and -61.4% (active), respectively.
Take `Nc1ccc(/C=N/Nc2ccnc3c(N)cccc23)c2cccnc12`: the growth was -49.7% (active) in the test with HCT-15 colon; -22.5% (active) with HT29 colon; -99.7% (active) with SNB-75 CNS; 21.8% in the test on SNB-19 CNS; -63.4% (active) in the test on U251 CNS; 15.8% in the test with PC-3 prostate. Further, the growth with SK-MEL-5 melanoma was 83.1%; in the test on UACC-62 melanoma, 89.5%; with LOX IMVI melanoma it was -90.9% (active); with SK-MEL-28 melanoma, 105%; in the test with SK-MEL-2 melanoma, 87.9%; with EKVX NSCLC, 32.2%. Further, the growth was 71.1% with SN12C renal; -58.8% (active) with UO-31 renal; -43.1% (active) in the test with TK-10 renal; -87.7% (active) in the test on ACHN renal; 31.9% in the test on CAKI-1 renal; 77% with A498 renal. Also, the growth in the test on CCRF-CEM leukemia is -25.6% (active); in the test with MOLT-4 leukemia, -37.5% (active).
